Measurements: PubChem BioAssay (NCI)
The panel holds about 79,000 compounds, 15% with a hit somewhere; the sample as a whole holds those more often. The source made the active and inactive calls. No stated cut-off is given here; in the data, active means growth inhibition above about 70%; inactive means the rest.

What was measured:
[1] = NCI Yeast Anticancer Drug Screen. Data for the rad52 strain (AID 147);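 further: 0% = growth of vehicle-treated control cultures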; details: S. cerevisiae rad52 mutant growth inhibition, stronger effect = higher value
Summary of the method: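 Compounds are applied to a genetically defined yeast strain lacking normal DNA damage repair, and inhibition of growth is expressed relative to cultures given vehicle only.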

[2] = NCI Yeast Anticancer Drug Screen. Data for the wt1 strain (AID 149);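 further: 0% = growth of vehicle-treated wt1 cultures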; details: S. cerevisiae wt1 strain (SPY 50644) growth inhibition, stronger effect = higher value
Summary of the method: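 wt1 yeast, compound-treated; % growth inhibition vs vehicle control.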

[3] = NCI Yeast Anticancer Drug Screen. Data for the rad50EPP+ strain (AID 151);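 further: 0% = growth of vehicle-treated control cultures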; details: S. cerevisiae rad50 mutant strain, stronger effect = higher value
Summary of the method: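 Compounds were applied to the rad50EPP+ yeast strain, which bears a defined DNA repair alteration, and growth inhibition was determined relative to vehicle-treated cultures.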

[4] = NCI Yeast Anticancer Drug Screen. Data for the mgt1 strain (AID 153); details: S. cerevisiae mgt1 mutant growth inhibition, stronger effect = higher value
Summary of the method: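 Strain: mgt1 yeast, one of a set carrying defined DNA damage repair or cell cycle control alterations. Compound-treated growth compared with vehicle.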

[5] = NCI Yeast Anticancer Drug Screen. Data for the rad50 strain (AID 155);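 further: 0% = growth of vehicle-only cultures of the same strain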; details: S. cerevisiae rad50 strain growth inhibition, stronger effect = higher value
Summary of the method: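 Genetically altered yeast (DNA repair pathway); compound treatment; growth inhibition vs vehicle ctrl.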

[6] = NCI Yeast Anticancer Drug Screen. Data for the mec2-1 strain (AID 157); details: S. cerevisiae mec2-1 strain, stronger effect = higher value
Summary of the method: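 Strain: mec2-1 (DNA repair/cell cycle alteration). Compound exposure, then growth measured; inhibition expressed relative to vehicle.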

[7] = NCI Yeast Anticancer Drug Screen. Data for the rad14 strain (AID 159);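 further: 0% = growth of vehicle-treated control cultures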; details: S. cerevisiae rad14 strain growth inhibition, stronger effect = higher value
Summary of the method: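 Test compounds were applied to a repair-deficient yeast strain. Its growth was then compared with that of cultures given vehicle alone, and inhibition was expressed relative to those controls.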

[8] = NCI Yeast Anticancer Drug Screen. Data for the sgs1 mgt1 strain (AID 161);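 further: 0% = growth of cultures given vehicle only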; details: S. cerevisiae sgs1 mgt1 strain, stronger effect = higher value
Summary of the method: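 Read-out: growth inhibition vs vehicle controls. Cells: mutant yeast strain deficient in DNA damage repair.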

[9] = NCI Yeast Anticancer Drug Screen. Data for the CLN2oe strain (AID 163);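 further: 0% = growth of vehicle-only control cultures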; details: S. cerevisiae CLN2oe strain, stronger effect = higher value
Summary of the method: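 Growth of a genetically modified yeast strain is measured after compound exposure and compared with cultures given vehicle alone.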

[10] = NCI Yeast Anticancer Drug Screen. Data for the cln2 rad14 strain (AID 165);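 further: 0% = growth equal to vehicle treated cultures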; details: S. cerevisiae cln2 rad14 strain, stronger effect = higher value
Summary of the method: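 Compounds are applied to the cln2 rad14 yeast strain, and growth is then compared with that of vehicle-treated cultures to give inhibition.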

[11] = NCI Yeast Anticancer Drug Screen. Data for the bub3 strain (AID 167); details: S. cerevisiae bub3 mutant strain, stronger effect = higher value
Summary of the method: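 Yeast carrying a defined mutation is treated with each compound, and growth is compared with that of vehicle-exposed cells to give inhibition.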

[12] = NCI Yeast Anticancer Drug Screen. Data for the wt2 strain (AID 169);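 further: 0% = growth of vehicle-treated yeast cultures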; details: S. cerevisiae wt2 strain growth inhibition, stronger effect = higher value
Summary of the method: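 This strain belongs to a panel of yeast strains with defined genetic alterations in DNA damage repair or cell cycle control. Compounds are applied, and growth inhibition is measured against vehicle-treated cultures.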

[13] = NCI Yeast Anticancer Drug Screen. Data for the mlh1 strain (AID 171);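 further: 0% = growth of vehicle-treated control cultures of the same strain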; details: S. cerevisiae mlh1 strain growth inhibition, stronger effect = higher value
Summary of the method: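 Growth of the mutant yeast strain after compound exposure, expressed as inhibition relative to vehicle-only controls.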

[14] = NCI Yeast Anticancer Drug Screen. Data for the sgs1 strain (AID 173);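 further: 0% = growth of vehicle-only control cultures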; details: S. cerevisiae sgs1 mutant, stronger effect = higher value
Summary of the method: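 Growth of a yeast strain bearing a defined genetic alteration is measured after compound treatment. Inhibition is expressed relative to vehicle-only controls.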

[15] = NCI Yeast Anticancer Drug Screen. Data for the mlh1 rad18 strain (AID 175); details: S. cerevisiae mlh1 rad18 strain growth inhibition, stronger effect = higher value
Summary of the method: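 Read-out is yeast growth inhibition, calculated against vehicle-only controls. The compound was applied to a strain engineered with DNA damage repair alterations.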

[16] = NCI Yeast Anticancer Drug Screen. Data for the rad18 strain (AID 177); details: S. cerevisiae rad18 mutant growth inhibition, stronger effect = higher value
Summary of the method: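 Growth of the mutant yeast strain after compound exposure, normalised to vehicle-only cultures.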

[17] = at 5.0 µM (retest, dose inferred, filed as 0.5)
[18] = at 50.0 µM (retest, dose inferred, filed as 5.0)

Measured: growth inhibition

CCC(/C=C/c1ccccc1)=N\Nc1ccc(Cl)c(Cl)c1
active: [1]; at 33.0 µM 87% | [1]; at 100.0 µM 92% | [2]; at 100.0 µM 93% | [4]; at 100.0 µM 95% | [5]; at 33.0 µM 89% | [5]; [18] 89% | [5]; at 50.0 µM 95.5% | [5]; at 100.0 µM 91% | [6]; [18] 81% | [6]; at 50.0 µM 72.5% | [6]; at 100.0 µM 92% | [7]; at 100.0 µM 94% | [8]; [18] 74% | [8]; at 50.0 µM 82.5% | [9]; at 100.0 µM 89% | [10]; [18] 71% | [10]; at 50.0 µM 85.7% | [11]; at 33.0 µM 85% | [11]; [18] 93% | [11]; at 50.0 µM 94.3% | [11]; at 100.0 µM 91% | [12]; at 100.0 µM 95% | [13]; at 100.0 µM 94% | [14]; at 100.0 µM 95% | [15]; [18] 93% | [15]; at 50.0 µM 91.3% | [16]; at 100.0 µM 95%
inactive: [1]; at 1.2 µM 7% | [1]; at 3.7 µM 11% | [1]; at 11.0 µM 17% | [2]; at 1.2 µM 0% | [2]; at 3.7 µM -3% | [2]; at 11.0 µM -4% | [2]; at 33.0 µM 24% | [3]; at 1.2 µM 9% | [3]; at 3.7 µM 20% | [3]; at 11.0 µM 28% | [3]; at 33.0 µM 29% | [3]; at 100.0 µM 29% | [4]; at 1.2 µM -3% | [4]; at 3.7 µM 4% | [4]; at 11.0 µM -4% | [4]; at 33.0 µM -3% | [5]; at 1.2 µM 26% | [5]; at 3.7 µM 36% | [5]; [17] 7% | [5]; at 11.0 µM 22% | [6]; at 1.2 µM -2% | [6]; at 3.7 µM -1% | [6]; [17] -1% | [6]; at 11.0 µM -5% | [6]; at 33.0 µM 22% | [7]; at 1.2 µM 2% | [7]; at 3.7 µM 0% | [7]; at 11.0 µM -6% | [7]; at 33.0 µM 10% | [8]; [17] 3% | [9]; at 1.2 µM -2% | [9]; at 3.7 µM -8% | [9]; at 11.0 µM -9% | [9]; at 33.0 µM 36% | [10]; [17] 1% | [11]; at 1.2 µM -2% | [11]; at 3.7 µM 2% | [11]; [17] 2% | [11]; at 11.0 µM 14% | [12]; at 1.2 µM -2% | [12]; at 3.7 µM -5% | [12]; at 11.0 µM 7% | [12]; at 33.0 µM 22% | [13]; at 1.2 µM -4% | [13]; at 3.7 µM -2% | [13]; at 11.0 µM 0% | [13]; at 33.0 µM 39% | [14]; at 1.2 µM -3% | [14]; at 3.7 µM -17% | [14]; at 11.0 µM 17% | [14]; at 33.0 µM 67% | [15]; [17] 9% | [16]; at 1.2 µM 6% | [16]; at 3.7 µM 16% | [16]; at 11.0 µM 8% | [16]; at 33.0 µM 43%

CCCCCCC=C(C(=O)OCC)C(=O)OCC
active: [15]; [18] 85% | [15]; at 50.0 µM 76.3%
inactive: [1]; at 1.2 µM -2% | [1]; at 3.7 µM 0% | [1]; at 11.0 µM -1% | [1]; at 33.0 µM 2% | [1]; at 100.0 µM 23% | [2]; at 1.2 µM -2% | [2]; at 3.7 µM -3% | [2]; at 11.0 µM -6% | [2]; at 33.0 µM -7% | [2]; at 100.0 µM 4% | [3]; at 1.2 µM -1% | [3]; at 3.7 µM 4% | [3]; at 11.0 µM 7% | [3]; at 33.0 µM 14% | [3]; at 100.0 µM 24% | [4]; at 1.2 µM -1% | [4]; at 3.7 µM -3% | [4]; at 11.0 µM 0% | [4]; at 33.0 µM -5% | [4]; at 100.0 µM 13% | [5]; at 1.2 µM -2% | [5]; at 3.7 µM -3% | [5]; [17] -18% | [5]; at 11.0 µM -3% | [5]; at 33.0 µM -5% | [5]; [18] 11% | [5]; at 50.0 µM -8.3% | [5]; at 100.0 µM 22% | [6]; at 1.2 µM -1% | [6]; at 3.7 µM 1% | [6]; [17] -8% | [6]; at 11.0 µM -2% | [6]; at 33.0 µM 5% | [6]; [18] 46% | [6]; at 50.0 µM 38% | [6]; at 100.0 µM 22% | [7]; at 1.2 µM -3% | [7]; at 3.7 µM -4% | [7]; at 11.0 µM -2% | [7]; at 33.0 µM 2% | [7]; at 100.0 µM 13% | [8]; [17] -11% | [8]; [18] 68% | [8]; at 50.0 µM 42% | [9]; at 1.2 µM -4% | [9]; at 3.7 µM -4% | [9]; at 11.0 µM -8% | [9]; at 33.0 µM -10% | [9]; at 100.0 µM 3% | [10]; [17] -13% | [10]; [18] 19% | [10]; at 50.0 µM 18.1% | [11]; at 1.2 µM 0% | [11]; at 3.7 µM 0% | [11]; [17] -6% | [11]; at 11.0 µM -1% | [11]; at 33.0 µM 1% | [11]; [18] 18% | [11]; at 50.0 µM 63% | [11]; at 100.0 µM 17% | [12]; at 1.2 µM -2% | [12]; at 3.7 µM -3% | [12]; at 11.0 µM -5% | [12]; at 33.0 µM -4% | [12]; at 100.0 µM 16% | [13]; at 1.2 µM -2% | [13]; at 3.7 µM -2% | [13]; at 11.0 µM -7% | [13]; at 33.0 µM 1% | [13]; at 100.0 µM 19% | [14]; at 1.2 µM -1% | [14]; at 3.7 µM -1% | [14]; at 11.0 µM 1% | [14]; at 33.0 µM 5% | [14]; at 100.0 µM 30% | [15]; [17] -3% | [16]; at 1.2 µM -1% | [16]; at 3.7 µM 5% | [16]; at 11.0 µM 8% | [16]; at 33.0 µM 14% | [16]; at 100.0 µM 32%
